The values that follow come from PubChem BioAssay.

Calls of active or inactive are those of the source.

One assay concerns wheat germ agglutinin (Triticum aestivum), Alexa647-labelled. As to the kind of experiment: Alexa647-WGA lectin binding to printed small molecules – biochemical, small-molecule microarray, 635/667 nm fluorescence, artefact control for SMM control-protein annotation, profiling panel (AID 1140).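 Further: score merges 667 nm feature emission with signal to noise over triplicate slides.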 Conditions: WGA-A647 binding, 635 nm fluorescence, higher = more signal.
In turn, `Cc1ccc(S(=O)(=O)N[C@@H]2COC(=O)[C@H](C)COC(=O)CC=C[C@H]2C)cc1` returned a composite z-score of -0.277.
Still for that read-out and setting: then `C=CC[C@@H]1C=C[C@H](ON=C2c3cc(OC)ccc3O[C@H](c3cccc(OC)c3)[C@H]2O)[C@@H](CO)O1`, with 0.499; and `C=CCC(OC(C)=O)[C@@H]1[C@@H](N(Cc2cc3ccccc3o2)C(=O)Cc2ccc(F)cc2)c2cc(OCCCO)ccc2N1C(=O)Cc1ccc(OC)cc1` (stereo partly specified), with 0.0264.
The same measure, in the same setting: as for `CCOC(=O)[C@H](CC(C)C)NC(=O)CCC1CC(OC(=O)NCCc2ccc(F)cc2)CC2(CCCC(COC(=O)NCc3ccccc3)O2)O1` (stereo partly specified), the figure is 0.422; as for `O=C1[C@H]2[C@H]3[C@H](O)[C@H](O)CC(=NOC[C@@H](O)COCc4ccco4)[C@H]3CC[C@H]2C(=O)N1Cc1ccc2c(c1)OCO2`, -0.186.
For `CC(CCC(=O)OC[C@H]1O[C@H](C#Cc2ccccc2)C=C[C@@H]1Oc1ccc(C)cc1)=NOC[C@@H](O)[C@H]1O[C@@H]2OC(C)(C)O[C@@H]2[C@H]1O`, the composite z-score was -0.604.
`CC(C)(C)N1CC=CC23O[C@@H]4C=CCCOC(=O)C4[C@H]2C(=O)N(CCCCCO)[C@@H]3C1=O` (stereo partly specified) displayed a composite z-score of 0.671.
In the case of `CCc1cc2c(nc1CC)CCN(CCC(C)=NO[C@@H](C)c1cc(-c3c(C)cc(C)cc3C)no1)C2`, the composite z-score is 0.0999.
With `CC(C)CON=C1C[C@@H](O)[C@@H](O)[C@@H]2[C@@H]3C(=O)N(Cc4ccccc4)C(=O)[C@@H]3CC[C@@H]12`, the composite z-score turned out to be 0.0615.
The same measure, in the same setting: as for `COCCCNC(=O)[C@@]1(C)c2ccccc2C(=O)N(Cc2ccc(OC(F)(F)F)cc2)[C@H]1c1ccc(CO)cc1`, the figure is -1.18; as for `O=C1C2=CC[C@H]3C(=O)N(Cc4ccc5c(c4)OCO5)C(=O)[C@H]3[C@H]2[C@H](O)[C@@H]2O[C@H]12`, -0.0306; as for `COc1ccc(O[C@H]2C=C[C@@H](c3ccccc3)O[C@@H]2COC(=O)CCC(C)=NOC(C)CN2CCCCc3nc(C)c(C)cc32)cc1` (stereo partly specified), 0.878.
The same measure, in the same setting: then `CC(CCN1CCCCc2nc(C)c(C)cc21)=NOC(C)CN1CCCCc2nc(C)c(C)cc21` (stereo unspecified), with 1.11.
For `O=C1[C@H]2[C@H]3[C@H](O)[C@H](O)CC(=NOCc4ccccc4)[C@@H]3CC[C@H]2C(=O)N1C1CCCCC1`, the composite z-score is -0.0558.
For the molecule `COc1ccc([Si](C)(C)[C@@H]2[C@@H](CCO)O[C@]3(C(=O)N(Cc4ccc(NC(C)=O)cc4)c4ccccc43)[C@H]2C)cc1`, the composite z-score was found to be 0.771.
Same read-out and setting: as for `Cc1cc2c(c(=O)o1)[C@H](O)[C@H]1O[C@H]1C2=O`, the figure is -0.137; as for `O=C1[C@H]2[C@H]3[C@H](O)[C@H](O)CC(=NOC[C@@H](O)COCc4ccco4)[C@H]3CC[C@H]2C(=O)N1C1CCCCC1`, -1.22; as for `[N-]=[N+]=Nc1ccccc1C[C@@]1(C(N)=O)N=C(c2ccc(OCCCO)cc2)O[C@@H]1c1ccccc1`, 0.402.
In the case of `CCOC(=O)NN=C1C[C@@H](O)[C@@H](O)[C@@H]2[C@@H]3C(=O)N(CC)C(=O)[C@@H]3CC[C@@H]12`, the composite z-score was -0.203.
The same measure, in the same setting: as for `CC(C)NC(=O)[C@@]1(c2ccc([N+](=O)[O-])cc2)CC(=O)N(CC23CC4CC(CC(C4)C2)C3)[C@@H]1c1ccc(CO)cc1I`, the figure is 0.403; as for `COC(=O)C1(C)C=C2C(=C(c3ccccc3)C(=O)C2C)CN1` (stereo unspecified), 0.264.
On the same count and under the same terms, as for `O=C1[C@H]2[C@H]3[C@H](O)[C@H](O)CC(=NO[C@@H]4O[C@H](CO)[C@@H](O)[C@H](O)[C@H]4O)[C@@H]3CC[C@H]2C(=O)N1Cc1ccccc1`, the figure is -0.0706; as for `CCOC(=O)CCN1C(=O)[C@H]2[C@H]3[C@H](O)C=CC(=O)[C@@H]3CC[C@H]2C1=O`, 0.307.
Same read-out and setting: as for `Cc1cc2c(nc1C)CCCN2CC(C)ON=C1[C@H]2CCn3c(=O)n(-c4ccccc4)c(=O)n3[C@H]2[C@H](O)[C@@H]2O[C@H]12` (stereo partly specified), the figure is 0.075.
Turning to `CCCCc1nc2c(c3c1C[C@H](C)OC3)CN(CCC(C)C)CC2`, the composite z-score was 0.399.

The next assay deals with Luciferin 4-monooxygenase (Photinus pyralis) (UniProt P08659). Kind of assay: inhibition of purified Photinus pyralis luciferase – biochemical, luminescence, purified enzyme, 2006 set, primary screen (AID 1141).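 Further: cell-free assay with purified firefly luciferase at 100 ng per well in PBS; test concentration not given here.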 The note with it: purified firefly luciferase, SteadyGlo luminescence, 30 min; higher = more signal, called active from +8 up or from −8 down.
Chain of Luciferin 4-monooxygenase (Photinus pyralis) (P08659 whole entry, looked up): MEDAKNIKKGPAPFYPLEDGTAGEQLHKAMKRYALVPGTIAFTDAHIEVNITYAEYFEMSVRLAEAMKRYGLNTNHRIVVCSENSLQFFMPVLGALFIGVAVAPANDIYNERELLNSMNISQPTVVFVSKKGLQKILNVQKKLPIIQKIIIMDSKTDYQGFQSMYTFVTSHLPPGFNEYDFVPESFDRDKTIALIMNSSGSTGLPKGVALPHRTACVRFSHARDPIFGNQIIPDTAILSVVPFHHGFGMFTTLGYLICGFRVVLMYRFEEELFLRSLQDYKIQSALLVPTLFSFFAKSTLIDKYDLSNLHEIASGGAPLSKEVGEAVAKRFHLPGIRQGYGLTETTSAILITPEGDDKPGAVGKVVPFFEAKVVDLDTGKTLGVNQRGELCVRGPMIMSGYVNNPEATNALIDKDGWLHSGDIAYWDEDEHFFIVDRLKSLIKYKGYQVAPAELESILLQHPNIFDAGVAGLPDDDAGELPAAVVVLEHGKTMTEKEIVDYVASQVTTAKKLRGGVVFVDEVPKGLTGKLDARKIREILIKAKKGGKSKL
Turning to `CC(=O)OC[C@H]1O[C@@H](ON=C[C@@H](C)[C@H](OCc2ccccc2)C(C)C)[C@H](OC(C)=O)[C@@H](OC(C)=O)[C@@H]1OC(C)=O`, the z-score was 0.0242 (inactive).
Regarding `CN1C(=O)C2C=CC(C(O)C(c3ccccc3)c3ccccc3)N(NC(=O)OC(C)(C)C)C2C1=O` (stereo unspecified), the z-score was -0.0519 (inactive).
Still for that read-out and setting: as for `COC(=O)C1=C(C)N(Cc2ccccc2)[C@]23O[C@](C(=O)OC)(C(=O)N2[C@@H]1c1ccccc1)[C@H]1CCOC(=O)[C@H]13`, the figure is -0.431 (inactive).
Still for that read-out and setting: then `C=C(CCCC)C(=O)CC[C@@H](OC(C)=O)c1cccc(OCCO)c1`, with -0.879 (inactive).
Turning to `CO[C@@H]1COC(=O)CC=C[C@@H](C)[C@@H]2C=C[C@@H](O)[C@@H](COC(=O)CC=C[C@H]1C)O2`, the z-score is -2.29 (inactive).
In the case of `COC(=O)[C@@]1(Cc2ccccc2)[C@H]2c3cc(C(=O)N4CCCC4)n(Cc4ccccn4)c3C[C@H]2CN1C(=O)c1ccccc1`, the z-score was 1.93 (inactive).
Regarding `CCOC(=O)NN=C1C[C@@H](O)[C@@H](O)[C@@H]2[C@@H]3C(=O)N(C(C)(C)C)C(=O)[C@@H]3CC[C@@H]12`, the z-score was 0.413 (inactive).
For `C=CCN1C(=O)[C@]2(O[C@H](CCn3cc(CCO)nn3)[C@@H]([Si](C)(C)c3ccc(OC)cc3)[C@@H]2C)c2cc(N3CCOC3=O)ccc21`, the z-score is -1.8 (inactive).
`CCOc1ccc(N2C(=O)/C(=C/C=C/c3ccccc3OC)S(=O)(=O)C2c2cccc([N+](=O)[O-])c2)cc1` (stereo unspecified): the z-score is -0.889 (inactive).
For the molecule `O[C@@H](Cc1ccccc1)[C@H]1C2C=CCCC(c3ccccc3)=C2CN1Cc1cccc(Cl)c1` (stereo partly specified), the z-score is -2.22 (inactive).
As to `CO[C@H]1O[C@H](CO)[C@@H](OC(=O)Nc2ccc(C#N)cc2)[C@H](OC(=O)c2cc3ccccc3[nH]2)[C@H]1OC(=O)c1cc2ccccc2[nH]1`, the z-score is -2.01 (inactive).
Consider `Cc1ccc(S(=O)(=O)N[C@@H]2COC(=O)[C@H](C)COC(=O)CC=C[C@H]2C)cc1`, for which the z-score was -0.181 (inactive).
As for `C=CC[C@@H]1C=C[C@H](ON=C2c3cc(OC)ccc3O[C@H](c3cccc(OC)c3)[C@H]2O)[C@@H](CO)O1`, the z-score was -0.101 (inactive).
Still for that read-out and setting: then `C=CCC(OC(C)=O)[C@@H]1[C@@H](N(Cc2cc3ccccc3o2)C(=O)Cc2ccc(F)cc2)c2cc(OCCCO)ccc2N1C(=O)Cc1ccc(OC)cc1` (stereo partly specified), with -0.188 (inactive); and `CCOC(=O)[C@H](CC(C)C)NC(=O)CCC1CC(OC(=O)NCCc2ccc(F)cc2)CC2(CCCC(COC(=O)NCc3ccccc3)O2)O1` (stereo partly specified), with 0.629 (inactive).
The same measure, in the same setting: then `O=C1[C@H]2[C@H]3[C@H](O)[C@H](O)CC(=NOC[C@@H](O)COCc4ccco4)[C@H]3CC[C@H]2C(=O)N1Cc1ccc2c(c1)OCO2`, with 0.546 (inactive).
As for `CC(CCC(=O)OC[C@H]1O[C@H](C#Cc2ccccc2)C=C[C@@H]1Oc1ccc(C)cc1)=NOC[C@@H](O)[C@H]1O[C@@H]2OC(C)(C)O[C@@H]2[C@H]1O`, the z-score was 0.29 (inactive).
The same measure, in the same setting: then `CC(C)(C)N1CC=CC23O[C@@H]4C=CCCOC(=O)C4[C@H]2C(=O)N(CCCCCO)[C@@H]3C1=O` (stereo partly specified), with -0.789 (inactive).
As for `CCc1cc2c(nc1CC)CCN(CCC(C)=NO[C@@H](C)c1cc(-c3c(C)cc(C)cc3C)no1)C2`, the z-score was -0.887 (inactive).
Turning to `CC(C)CON=C1C[C@@H](O)[C@@H](O)[C@@H]2[C@@H]3C(=O)N(Cc4ccccc4)C(=O)[C@@H]3CC[C@@H]12`, the z-score was 1.12 (inactive).
Same read-out and setting: as for `COCCCNC(=O)[C@@]1(C)c2ccccc2C(=O)N(Cc2ccc(OC(F)(F)F)cc2)[C@H]1c1ccc(CO)cc1`, the figure is -0.159 (inactive); as for `O=C1C2=CC[C@H]3C(=O)N(Cc4ccc5c(c4)OCO5)C(=O)[C@H]3[C@H]2[C@H](O)[C@@H]2O[C@H]12`, -0.272 (inactive).
With `COc1ccc(O[C@H]2C=C[C@@H](c3ccccc3)O[C@@H]2COC(=O)CCC(C)=NOC(C)CN2CCCCc3nc(C)c(C)cc32)cc1` (stereo partly specified), the z-score was 0.731 (inactive).
Regarding `CC(CCN1CCCCc2nc(C)c(C)cc21)=NOC(C)CN1CCCCc2nc(C)c(C)cc21` (stereo unspecified), the z-score is -0.483 (inactive).
For `O=C1[C@H]2[C@H]3[C@H](O)[C@H](O)CC(=NOCc4ccccc4)[C@@H]3CC[C@H]2C(=O)N1C1CCCCC1`, the z-score was 0.0264 (inactive).
In the case of `COc1ccc([Si](C)(C)[C@@H]2[C@@H](CCO)O[C@]3(C(=O)N(Cc4ccc(NC(C)=O)cc4)c4ccccc43)[C@H]2C)cc1`, the z-score was 0.377 (inactive).
Turning to `Cc1cc2c(c(=O)o1)[C@H](O)[C@H]1O[C@H]1C2=O`, the z-score is -0.0074 (inactive).
Same read-out and setting: as for `O=C1[C@H]2[C@H]3[C@H](O)[C@H](O)CC(=NOC[C@@H](O)COCc4ccco4)[C@H]3CC[C@H]2C(=O)N1C1CCCCC1`, the figure is 0.822 (inactive); as for `[N-]=[N+]=Nc1ccccc1C[C@@]1(C(N)=O)N=C(c2ccc(OCCCO)cc2)O[C@@H]1c1ccccc1`, -3.86 (inactive); as for `CCOC(=O)NN=C1C[C@@H](O)[C@@H](O)[C@@H]2[C@@H]3C(=O)N(CC)C(=O)[C@@H]3CC[C@@H]12`, 0.439 (inactive).
In the case of `CC(C)NC(=O)[C@@]1(c2ccc([N+](=O)[O-])cc2)CC(=O)N(CC23CC4CC(CC(C4)C2)C3)[C@@H]1c1ccc(CO)cc1I`, the z-score was 0.355 (inactive).
Regarding `COC(=O)C1(C)C=C2C(=C(c3ccccc3)C(=O)C2C)CN1` (stereo unspecified), the z-score was 1.89 (inactive).
Same read-out and setting: then `O=C1[C@H]2[C@H]3[C@H](O)[C@H](O)CC(=NO[C@@H]4O[C@H](CO)[C@@H](O)[C@H](O)[C@H]4O)[C@@H]3CC[C@H]2C(=O)N1Cc1ccccc1`, with 0.4 (inactive); and `CCOC(=O)CCN1C(=O)[C@H]2[C@H]3[C@H](O)C=CC(=O)[C@@H]3CC[C@H]2C1=O`, with -0.371 (inactive).
Take `Cc1cc2c(nc1C)CCCN2CC(C)ON=C1[C@H]2CCn3c(=O)n(-c4ccccc4)c(=O)n3[C@H]2[C@H](O)[C@@H]2O[C@H]12` (stereo partly specified): the z-score is 0.424 (inactive).
Consider `CCCCc1nc2c(c3c1C[C@H](C)OC3)CN(CCC(C)C)CC2`, for which the z-score is -0.438 (inactive).
